Among the data in PubChem BioAssay (EPA / NIEHS) are outcome and AC50 values, retold here.

A short description of assay [1]: ACEA_AR_agonist_AUC_viability: ACEA Biosciences xCELLigence Real-Time Cell Analysis on Androgen Receptor Agonism for Viability (AID 2283775).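 As to AC50: viability read 80 hours after compound addition.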 The gist of the method:
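Viability endpoint from xCELLigence impedance in 22Rv1 prostate cells at 80 h. Eight-point series, 100 uM maximum final.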

A short description of assay [2]: ACEA_AR_antagonist_AUC_viability: ACEA Biosciences xCELLigence Real-Time Cell Analysis on Androgen Receptor Antagonism for Viability (AID 2283776).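 Also: 22Rv1 human prostate cancer cells growing on impedance electrode plates; hits lower the growth signal relative to DMSO meaning cytotoxicity.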 The gist of the method: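 Impedance read-out (RT-CES): area under growth curve at 80 h post-dose, loss of signal scored vs DMSO baseline. 22Rv1 cells; 8-pt 1:4 series, top 100 uM final, ≤0.5% DMSO; biological duplicate.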

Inconclusive results are not listed. Activity calls are given as the source filed them. The calls were made as follows: active = hit-call score of the fitted dose curve at least 0.9, where 1 is the maximum; inconclusive = response in the unintended direction; inactive = score below 0.9.

As for `NCCOCCOCCN`, the outcome in assay [1] and in assay [2] was inactive.
Turning to `O=[Si]=O`, the outcome in assay [2] was inactive.
Turning to `CN(C)CCCN(C)CCCN(C)C`, the result in assay [1] and in assay [2] was inactive.
As to `CC(C)c1cccc(C(C)C)c1NC(=O)NS(=O)(=O)c1cc(C(C)(C)O)co1`, the AC50 was 28.2 µM (active) in assay [1] and 19 µM (active) in assay [2].
Consider `COC(=O)CCC(=O)OC`, for which the outcome in assay [1] and in assay [2] was inactive.
In the case of `NC=O`, the outcome in assay [1] and in assay [2] was inactive.
Regarding `CC1=C(C)S(=O)(=O)CCS1(=O)=O`, the AC50 in assay [1] was 82.6 µM (active); in assay [2], 88.8 µM (active).
In the case of `CC(=O)[C@@]1(O)CC[C@H]2[C@@H]3CCC4=CC(=O)CC[C@]4(C)[C@H]3CC[C@@]21C`, the call in assay [2] was inactive.
Regarding `CCCC(=O)O`, the result in assay [1] and in assay [2] was inactive.
Regarding `CC(COCC(C)OC(=O)c1ccccc1)OC(=O)c1ccccc1` (stereo not drawn), the result in assay [2] was inactive.
Turning to `CCCCC(CC)COC(=O)CCCCCCCC(=O)OCC(CC)CCCC` (stereo not drawn), the call in assay [1] and in assay [2] was inactive.
For `O=C(N[C@@H](c1ccccc1)[C@@H]1CCCCN1)c1cccc(C(F)(F)F)c1Cl`, the concentration at half-maximal activity (AC50) in assay [1] was 55.8 µM (active); in assay [2] it was 39.5 µM (active).
Turning to `COC(=O)CCCC(=O)OC`, in assay [2], the outcome was inactive.
On to `CCCCC(CC)CO` (stereo not drawn), for which the molecule was called inactive in assay [2].
